# Laboratory results reported in PubChem BioAssay (Tox21).
# “And” between values parts separate entries of the source, which are not always exact repeats. Identical values can stand only once. Results filed as inconclusive are left out. Unmarked numbers belong to inactive results. The source made the active and inactive calls. The call rests on the fitted dose curve; in most records, active means well fitted cell-killing curve with a large enough effect in the repeat runs; inconclusive means weak or mixed curves, or effect the other way; inactive means flat fitted curve, though single readings scatter.
# Test: cAMP Responsive Elements (CRE) small molecule agonists, cell-based qHTS assay: qHTS cell viability counter screen (AID 2060914);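 further: viability read after 3 h of compound exposure; nearly all actives have a fitted effect of over 50% in size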
# Settings: CRE-bla HEK293T viability, CellTiter-Glo luminescence, 5 h; series mostly up to 92.4 µM; activity change, negative = cytotoxicity: at the top concentration
# Source text: National Center for Advancing Translational Sciences [NCATS]
# Division of Preclinical Innovation [DPI]
# U.S. Environmental Protection Agency [EPA]
# National Institutes of Environmental Health Sciences [NIEHS]
# National Toxicology Program [NTP]
# U.S. Food and Drug Administration [FDA]
# CREB (cyclic-AMP Responsive Element Binding Protein) is a cellular transcription factor. It binds to certain DNA sequences called cAMP Responsive Elements (CRE) and regulates the transcription of the genes. […] This cell line can be used to find agonists/antagonists of the cyclic AMP signaling pathway. The activation of the report gene under culture conditions can be detected by fluorescence intensity. This cell line has been used to screen the Tox21 10K compound library to identify agonists that induce oxidative stress. The cytotoxicity of the Tox21 compound library against the CRE-bla cell line was tested in parallel by measuring the cell viability using CellTiter-Glo assay (Promega, Madison, WI) in the same wells.
# Tox21 Assay Protocol Summary:
# CRE-bla Hek 293T cells were suspended in assay medium (DMEM containing 10% dialyzed FBS, 0.1 mM NEAA, 1 mM sodium pyruvate and 25 mM HEPES) and dispensed at 2,000 cells/5 uL /well into 1536-well black wall/clear bottom plates using a Multidrop Combi (ThermoFisher Scientific, Waltham, MA) dispenser. After the assay plates were incubated at 37 C/5% CO2 for 18 hrs, 23 nL of compounds dissolved in DMSO, positive controls or DMSO only was transferred to the assay plate by a pintool workstation (Kalypsys, San Diego, CA). After the plates were incubated at 37 C/5% CO2 for 3 hrs, 1 uL of LiveBLAzer B/G FRET substrate (Invitrogen, Carlsbad, CA) was added to each well using Bioraptr Flying Reagent Dispenser (FRD, Aurora Discovery, San Diego, CA). The plates were incubated at room temperature for 2 h, then fluorescence intensities were measured using an Envision plate reader (PerkinElmer, Shelton, CT) at Excitation 405nm, Emission 460nm and 530nm. The % activity was determined from the ratio of 460nm/530nm. For cell viability readout that measures cytotoxicity, 4 uL /well of CellTiter-Glo reagent was added into the assay plates using Bioraptr FRD. After 30 min incubation at room temperature, the luminescence intensity in the assay plates was measured using a ViewLux (PerkinElmer, Shelton, CT) plate reader.
# On the % scale 0 is the no-effect control and ±100 the full control effect; potency means the concentration at half of the fitted maximal effect.
SMILES,"activity change, negative = cytotoxicity",Potency
NC(=O)c1cc([N+](=O)[O-])cc([N+](=O)[O-])c1,-3.39% [at 42.5 µM],
Nc1cc2c3c(c1)C(c1ccccc1)=N[C@@H](NC(=O)c1cccnc1)C(=O)N3CC2,-4.02%,
OCc1ccco1,,inactive
Oc1ccc(Cl)cc1,,inactive
O=S(=O)(Oc1ccc(Cl)cc1)c1ccc(Cl)cc1,,inactive
c1ccc(OP(Oc2ccccc2)Oc2ccccc2)cc1,,inactive
COc1ccccc1N1CCNCC1,12% [at 42.5 µM],
O=C(N[C@H](c1ccccc1)[C@@H]1CN2CCC1CC2)c1c(Cl)ccc(C(F)(F)F)c1Cl,12.8%,
CC1OC(C)OC(C)O1 (stereo not given),,inactive
c1ccc(Nc2ccc(Nc3ccccc3)cc2)cc1,-7.89%,
O=C1NC(=O)C(=O)C(=O)N1,1.87%,
O=C(O)c1ccccn1,,inactive
CC[N+]1(C)CCCC(OC(=O)C(O)(c2ccccc2)c2ccccc2)C1 (stereo not given),-27.9% [at 42.5 µM],
CC(C)(c1ccccc1)c1ccc(O)c(C(C)(C)c2ccccc2)c1,,60.6 µM (active) and 61.1 µM (active)
Nc1cccnc1,,inactive
Oc1cccc(Cl)c1,0.356%,
O=C(O)COc1ccccc1,,inactive
ClCC(Br)CBr (stereo not given),-14.3%,
CCC1(c2ccccc2)C(=O)N(COC)C(=O)N(COC)C1=O,2.26% [at 42.5 µM],
CC(=O)CCc1ccc2c(c1)OCO2,0.0496%,

SMILES,"activity change, negative = cytotoxicity",Potency
CCCCCCC#N,0.448%,
C=CCSSCC=C,10.2%,
Cc1cccc(N)c1N,-18.9%,
Cc1cc(C2CC2)nc(Nc2ccccc2)n1,-29.4%,
Cc1cc2c3c(c1)C(c1ccccc1)=N[C@@H](NC(=O)c1ccncc1)C(=O)N3CC2,7.57%,
CCCC(C)C1(CC)C(=O)N=C(S)NC1=O (stereo not given),-7.14% [at 42.5 µM],
C=CCOC(Cn1ccnc1)c1ccc(Cl)cc1Cl (stereo not given),,inactive
CC(C)c1ccc(NC(=O)N(C)C)cc1,8.46%,
CCCCCCC[CH2][Sn]([Cl])([Cl])[CH2]CCCCCCC,4.64%,
CCOC(=O)NC(O)C(Cl)(Cl)Cl (stereo not given),-0.244% [at 42.5 µM],
O=S(=O)(O)O,,inactive
CCCCCCCC[N+](C)(CCCCCCCC)CCCCCCCC,,19.3 µM (active) and 30.6 µM (active)
Oc1ccc(-c2ccccc2)cc1,,inactive
CCOP(=S)(OCC)SC(CCl)N1C(=O)c2ccccc2C1=O (stereo not given),-7.05%,
COc1cc(Cl)c(OC)cc1Cl,20.1%,
Nc1cc(Cl)cc(C(=O)O)c1Cl,,inactive
CCOP(=O)(SC(C)CC)N1CCSC1=O (stereo not given),11.3%,
Cc1ncc(CNC(=O)N(CCCl)N=O)c(N)n1,7.3% [at 42.5 µM],
CN(CCO)CCO,-2.86%,
CCc1ccc(C2CCNCC2)cc1,3.83% [at 42.5 µM],
